# In PubChem BioAssay AID1454 (National Center for Advancing Translational Sciences (NCATS), 2008):
# Hit rate of the full screen: of about 130,000 compounds, about 550 (0.42%) were called active. Entries that show only a call come without a potency. Inconclusive results (about 4%) are left out. The call rests on the fitted dose curve; in most records, active means well fitted inhibition curve with a large enough effect; inconclusive means small, poorly fitted or top-dose-only effect, or effect the other way; inactive means flat fitted curve, though single readings scatter. This excerpt belongs to a sample that is enriched for actives.
# Test: qHTS Assay for Inhibitors of the ERK Signaling Pathway using a Homogeneous Screening Assay; Stimulation with EGF; further: nearly all actives have a fitted effect of over 55% in size
# Conditions: HEK293-V1b, EGF-stimulated phospho-ERK AlphaScreen; series mostly up to 11.5 µM
# Procedure, shortened: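 Compounds are titrated over HEK293-V1b cells kept overnight in 1% FBS. After 30 min at 37C, EGF (25 nM final) triggers ERK phosphorylation for 5 min, measured by AlphaScreen in lysates.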
# Potency means the concentration at half of the fitted maximal effect.
row,Compound,Potency
1,CCOC(=O)c1ccccc1NS(=O)(=O)c1ccc(OC)cc1,inactive
2,CCOc1ccc(-c2nc(N)ncc2-c2ccccc2OC)c(O)c1,inactive
3,CCN(CC)S(=O)(=O)c1ccc(OC(C)C)c(N)c1,inactive
4,COCC1CCCN(Cc2nc(-c3ccc4c(c3)OCO4)no2)C1 (configuration not stated),inactive
5,O=C1CC(c2c(F)cccc2Cl)C(n2cncn2)C(O)=C1C1NCCc2ccccc21 (configuration not stated),inactive
6,COCCCNC(NC(=O)c1ccc(OC)cc1)C(Cl)(Cl)Cl (configuration not stated),inactive
7,C/C(=N/NC(=O)c1ccn(C)n1)c1ccncc1,inactive
8,CC1CCc2c(nc3ncnn3c2Nc2ccc(OC(F)(F)F)cc2)C1 (configuration not stated),inactive
9,CN=C1C=C/C(=N/N=c2\ccn(O)cc2C)C=C1C,17.8 µM (active)
10,CCC/C(C)=N\Nc1nc2c(c(=O)n(C)c(=O)n2C)n1C,inactive
11,O=C(NNC(=O)c1ccc(Cl)cc1Cl)c1cccs1,inactive
12,CCOC(=O)C1=C(c2ccc(OC)cc2)C(=O)c2ccccc2C1=O,31.6 µM (active)
13,COC(OC)c1ccnc(SCc2ccccc2Cl)n1,inactive
14,O=C(NNC(=O)c1cnccc1C(F)(F)F)c1ccc(Cl)cc1,inactive
15,CC1CCCCC1NC(=O)CO/N=C/c1ccc(OC(F)F)cc1 (configuration not stated),inactive
16,COc1cc(OC)cc(-c2nnc(SCC(=O)Nc3ccc(C(=O)O)cc3)s2)c1,inactive
17,O=S(=O)(Nc1n[nH]c(C(F)(F)F)n1)c1ccccc1,inactive
18,CCCn1c(NC(=O)C23CC4CC(CC(O)(C4)C2)C3)nc2ccccc21,inactive
19,COc1ccc(Cl)cc1C(=O)NNC(=O)c1nc2nc(C)cc(C)n2n1,inactive
20,NCCCCCC(=O)N/N=C/c1ccc2nccnc2c1,inactive
21,COc1ccc2nc(Nc3nc(-c4cc5ccccc5oc4=O)cs3)sc2c1,inactive
22,CCOC(=O)c1c(C)oc(C)c(C(=O)OCC)c1=O,inactive
23,CCOc1ccc(C2NC(=S)NC3=C2CCc2ccccc23)cc1 (configuration not stated),inactive
24,COc1ccc(CN(C)C(=S)Nc2ccc(Cl)cc2Cl)cc1,inactive

row,Compound,Potency
1,Oc1oc(-c2ccccc2Br)nc1/C=N/c1ccccn1,inactive
2,CC(C)(C)c1cc(P(=O)(c2ccccc2)c2ccccc2)ccc1O,inactive
3,O=C(CN1CCCCC1)Nc1ccccc1Cl,inactive
4,Cc1cc(Oc2ccc(Cl)cc2)nc(SCC(=O)c2ccccc2)n1,inactive
5,COc1cc2nc(Cl)nc(NCCO)c2cc1OC,inactive
6,CSc1ccccc1C(=O)NCc1ccccc1,inactive
7,Cc1nn(CCOc2ccc(Br)cc2)c(C)c1[N+](=O)[O-],inactive
8,CCNc1nc(-c2cc3ccccc3o2)cs1,inactive
9,COC(=O)Cc1ccc(Oc2ncc(C(F)(F)F)cc2Cl)cc1,inactive
10,CC(C)(C)NC(=O)NCc1ccco1,inactive
11,Cn1nnc(NC(=S)NC(=O)c2ccccc2)n1,inactive
12,Cc1noc(C)c1COC(=O)COc1ccc(-c2ccccc2)cc1,inactive
13,Cc1nn(CC(=O)N/N=C/c2ccc(F)cc2)c(C)c1[N+](=O)[O-],inactive
14,Nc1nnc(SCn2nnc3ccccc3c2=O)s1,inactive
15,Clc1ccc(Nc2ncnc3c2nnn3Cc2ccccc2)cc1,inactive
16,COc1ccc(/C=C/C(=O)Nc2ccc(C)cc2)cc1S(=O)(=O)N1CCOCC1,inactive
17,CC(C)N(Cc1nc(-c2ccc3c(c2)OCO3)no1)CC1CCC(=O)N1 (configuration not stated),inactive
18,Cc1ccc(S(=O)(=O)N2CCN(C(=O)c3cccs3)CC2)cc1,inactive
19,O=c1oc2ccccc2cc1-c1csc(Nc2ccc(O)cc2)n1,39.8 µM (active)
20,N#C/C(=C/c1ccc(N2CCOCC2)o1)C(=O)N1CCOCC1,inactive
21,O=C(NCCc1ccccn1)c1cccnc1Oc1ccc(Cl)cc1,inactive
22,CN(Cc1nc(-c2cnccn2)no1)Cc1n[nH]c2c1CCCCC2,inactive
23,CS(=O)(=O)N(CC(=O)N1CCCC1)Cc1ccccc1,inactive
24,NC(=O)COc1ccc(NC(=O)c2ccccc2-c2ccccc2)cc1,inactive

row,Compound,Potency
1,CCOC(=O)N1CCN(CC(=O)Nc2ccc(F)cc2)CC1,inactive
2,COc1cccc(N2CC(C(=O)Nc3c(C)cccc3C)CC2=O)c1 (configuration not stated),inactive
3,O=C(N/N=C1\CCSC1)c1cc(Cl)ccc1O,inactive
4,CC(CO)NCC12CC3CC(CC(C3)C1)C2 (configuration not stated),inactive
5,O=C(Cn1cnc2ccccc2c1=O)Nc1cccc(S(=O)(=O)N2CCCCC2)c1,inactive
6,Cc1ccc(S(=O)(=O)N2CCN(C(=O)COC(=O)c3c(C)noc3C)CC2)c(C)c1,inactive
7,COc1ccc(/C=C/c2nnc(NC(=O)C(C)C)s2)cc1,inactive
8,COc1ccc(NC(=S)NCCN2CCC(C)CC2)cc1,inactive
9,O=C(/C=C/c1ccc(Cl)c([N+](=O)[O-])c1)c1ccc(O)cc1,inactive
10,CC1=NN(c2ccccc2)C(=O)C1C(=O)c1ccc([N+](=O)[O-])cc1 (configuration not stated),inactive
11,O=S(=O)(c1cccc(-c2nnc3n2CCCCC3)c1)N1CCOCC1,inactive
12,OCCCNc1nccc(-c2cc(Nc3cccc(Cl)c3)ncn2)n1,22.4 µM (active)
13,CCOC(=O)CN(C(=O)COc1nc(-c2ccccc2)cc(C)c1C#N)c1ccc(F)cc1,inactive
14,Cc1nn(-c2ccccc2)c(Cl)c1/C=C/C(=O)c1ccc(O)cc1,15.8 µM (active)
15,O=C(/C=C/c1ccc2c(c1)OCO2)NCc1cn2cc(Cl)ccc2n1,inactive
16,COc1ccc(OC)c(NC(=O)N[C@H](Cc2ccccc2)C(=O)NN)c1,inactive
17,O=C(NN1C(=O)C2C(C1=O)C1C=CC2C12CC2)c1ccccc1Cl (configuration not stated),inactive
18,O=C(CSc1nncs1)NC1CCCc2ccccc21 (configuration not stated),inactive
19,CC1(C)CC(N(Cc2ccccc2)C(=O)Cc2ccccc2)CCO1 (configuration not stated),inactive
20,O=[N+]([O-])c1ccc2c(c1)C(N1CCOCC1)/C(=C/C1(O)CCCCC1)O2 (configuration not stated),inactive
21,CC(=O)Nc1ccc(S(=O)(=O)Nc2nc(-c3ccc(C(C)(C)C)cc3)cs2)cc1,inactive
22,Cc1cccc(N2CCN(Cc3nc(C4CC4)no3)CC2)n1,inactive
23,CCCn1nc(Oc2nc(NC(C)C)nc(N(C)C)n2)ccc1=O,inactive
24,Cc1cccc(-n2c(Cc3cc(=O)[nH]c(=O)[nH]3)nnc2SCC(=O)Nc2cccc(C(F)(F)F)c2)c1,inactive
